According to PubChem BioAssay AID2284144 (EPA ToxCast):
The source made the active and inactive calls. How the source made its calls: active means hit-call score of the fitted dose curve at least 0.9, where 1 is the maximum; inactive means score below 0.9.

The compounds below were run against human Adrenoceptor alpha2C Antagonism, ADRA2C (gene 152) (UniProt P18825) (assay: ERF_TW_GPCR_hADRA2C: Eurofins (ERF) G Protein-Coupled Receptor (GPCR) Radioligand Binding LeadHunter Assay for human Adrenoceptor alpha2C Antagonism).
Sequence of human Adrenoceptor alpha2C Antagonism, ADRA2C (gene 152) (P18825 whole entry, looked up): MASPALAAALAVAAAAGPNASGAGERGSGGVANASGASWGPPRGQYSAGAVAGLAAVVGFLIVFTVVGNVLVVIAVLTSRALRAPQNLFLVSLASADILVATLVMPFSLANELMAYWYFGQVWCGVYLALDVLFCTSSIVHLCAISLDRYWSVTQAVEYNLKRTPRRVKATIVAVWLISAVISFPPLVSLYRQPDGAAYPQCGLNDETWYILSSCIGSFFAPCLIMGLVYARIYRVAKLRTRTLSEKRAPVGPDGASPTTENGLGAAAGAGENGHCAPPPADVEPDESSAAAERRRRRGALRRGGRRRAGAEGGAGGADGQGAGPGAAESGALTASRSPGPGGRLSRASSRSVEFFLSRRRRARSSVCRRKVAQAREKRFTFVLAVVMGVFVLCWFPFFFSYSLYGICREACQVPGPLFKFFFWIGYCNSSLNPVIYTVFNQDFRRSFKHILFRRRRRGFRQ
Description: ERF_TW_GPCR_hADRA2C is a biochemical, single-readout assay that uses extracted gene-proteins in a cell-free assay. Measurements were taken 1 hour after chemical dosing in a 96-well plate. See alpha2C Human Adrenoceptor GPCR Binding (Antagonist Radioligand) Assay, Panlabs.ERF_TW_GPCR_hADRA2C is an assay component calculated from the ERF_TW_GPCR_hADRA2C assay. It is designed to measure radioligand binding using a type of binding reporter as detected by scintillation counting with radiometry technology.Data from the assay component ERF_TW_GPCR_hADRA2C was analyzed at the assay endpoint, ERF_TW_GPCR_hADRA2C, in the positive analysis fitting direction relative to DMSO as the negative control and baseline of activity. Using a type of binding reporter, loss-of-signal activity can be used to understand changes in radioligand binding as they relate to gene ADRA2C. To generalize the intended target to other relatable targets, this assay endpoint is annotated to the gpcr intended target family, where the subfamily is adrenoceptor.
Human recombinant adrenergic alpha2C receptor expressed in CHO-K1 cells are used in modified Tris-HCl buffer pH 7.4. A 2 ug aliquot of membrane is incubated with 0.5 nM [3H]Rauwolscine for 60 minutes at 25C. […] Membranes are filtered and washed, the filters are then counted to determine [3H]Rauwolscine specifically bound. […]
For `O=C(/C=C/c1ccc(O)cc1)CC(=O)/C=C/c1ccc(O)cc1`, the AC50 was 602 nM (active).
